Experimental findings from PubChem BioAssay AID1159506 (National Center for Advancing Translational Sciences (NCATS), 2015) are described below.

Over roughly 59,000 sequences, the read-out has its median near -0.00055; the lowest 2% begin near -2. The sample as a whole holds a higher share of the lowest values than the screen did.

The nature of the assay: Identification of proteins required for the processing of the EWS-FLI1 nascent transcript.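 Note: robust z of luciferase light less the median z of siRNAs with the same seed.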 To be noted: TC32 Ewing sarcoma NR0B1-luc vs CMV-luc (EWS-FLI1 target promoter against control promoter), 48 h; screened at 20 nM (by protocol). The method, then: Ewing sarcoma (ES) cells depend on the EWS-FLI1 fusion transcription factor for cell survival. Using an assay of EWS-FLI1 activity and genome-wide siRNA screening we have identified proteins required for the processing of the EWS-FLI1 nascent transcript. Parallel genome-wide siRNA-mediated RNAi screens were conducted in Ewing sarcoma TC32 cell lines expressing a luciferase (luc) reporter protein driven by either the promoter of the EWS-FLI1 target gene NR0B1 (TC32-NR0B1-luc) or the CMV promoter (TC32-CMV-luc). Luciferase activity was assessed 48 hours post siRNA-transfection.
Twenty microl of serum-free media containing Lipofectamine RNAiMax (0.05 microl) was added to wells containing siRNA (0.8 pmol). Lipid and siRNA were allowed to complex for 45 min at ambient temperature before addition of 600 cells in RPMI-1640, 20% FBS to yield final transfection mixtures containing 20 nM siRNA in RPMI-1640, 10% FBS. Luciferase expression was measured using OneGlo (Promega, Madison, WI). The genome-wide screening campaign was conducted using Ambion's human genome library version 4.1 (Ambion, Austin TX). This library targets approximately 21000 human genes, three siRNAs per gene. Each siRNA is arrayed in an individual well of a 384-well plate. Parallel transfections were conducted in TC32-NR0B1-luc and TC32-CMV-luc cell lines and luciferase expression (OneGlo, Promega) was assayed 48 h later on a PerkinElmer Envision 2104 Multilabel plate reader (PerkinElmer, Waltham, MA). Qiagen's AllStars Negative control was incorporated on all screening plates for normalization (16 wells per plate). Qiagen, Germantown, MDsiGL4 was incorporated as a positive transfection control (16 wells per plate) on all plates. […] The raw luciferase data for the NR0B1- and CMV-luc screens were normalized and z-score-MAD transformed using standard methods (Chung et al., 2008). The miRNA-like seed sequence of every siRNA was determined and the median z-score for all siRNA sequences with the same seed sequence was calculated. This z-score was subtracted from the z-score associated with each siRNA with that seed sequence to generate a seed-adjusted z-score value (Z) that was used when the results for the three siRNAs corresponding to each gene were compared (Marine et al., 2012)
As to AUCCGGAACCUGUAGAUCG against CCDC130, the seed-corrected z-score is -0.0498. In turn, UUCCGUAAGACUGACACUC against REG4 returned a seed-corrected z-score of -15.5. As for UAAGGUCCCAGAAAGGCCU against ZP4, the figure is 0.208. On to UGUAUUGCAAGGUUAUAAC against ZNF836, for which the seed-corrected z-score is 0.433. As for UGAAGUUACAUUCAGUUCU against ZFAND3, the figure is 0.106; as for AAUGGGUCUACCUUGUUGG against PSMC5, -1.78; as for AAAGCGACACCUGUCAGUC against IKBKAP, -0.0431.

The sequence UUAGCUGCAAUUGCCUUCU against ZWINT returned a seed-corrected z-score of -2.63. With UCUUGUAGCGGAAAAGGCC against DUSP2, the seed-corrected z-score turned out to be 0.0146. UGUGGUAUUUAGUUGUUCG against PRMT2: the seed-corrected z-score was -0.735.

AGAUCAAUUAGUAAUCCUC against CHM displayed a seed-corrected z-score of -0.298. Next, UCAUAGUCCGCGAUCACCU against EDF1: -0.388; UCUUAUUGAAAAUCUCAGC against NR1H4: 0.518; UUCUGCACUCGAGUAAAGG against MAD2L1: 0.536.

In the case of UGAAAAUCACGAGAUUUCC against TEAD1, the seed-corrected z-score is 0.305. As for UGAAUAAUGAAGUAUCCUG against AMPH, the seed-corrected z-score was -0.174. Consider UAAGCGAUCCAUAUCAAAC against PROX1, for which the seed-corrected z-score is 0.491.

UAACUGUUUAGCGAUGUCC against TBC1D1 registered a seed-corrected z-score of -2.09. Sequence AUAUCAAUGAUUGAGAGGU against OR4F15 displayed a seed-corrected z-score of 0.359. Next, AUUCGAACAACAUUUCUUC against ANOS1: -0.592. In turn, AAACGGUACAGAGCGCUGC against C1orf233 had a seed-corrected z-score of -1.64. As for UAUUGAAGCAACUAGGAUG against KIAA0754, the seed-corrected z-score was -0.869. Take UUCUGCUUUGCAUAUCUCC against POU5F1: the seed-corrected z-score was -2.72. As for UUCCUUGGAGCUGGGAUCU against PSORS1C1, the figure is -1.32; as for UGUAGCAUGACCGUCUUCC against LINC00239, -0.84. Regarding UUCUUUAUUGAGUGCAUGG against KLK6, the seed-corrected z-score amounted to -1.38.

UUCAGGACAAUCUUGUUCC against UBL5 gave a seed-corrected z-score of -0.0381.

Take UUUGGAGAACUCCCUGGGC against FLYWCH1: the seed-corrected z-score is -0.00776. Sequence UGCGUGAACCUCUUGAACA against TNFAIP2 showed a seed-corrected z-score of 0.027.

Sequence UAUUUCGAAAAUAAUCUCC against TMEM18 yielded a seed-corrected z-score of -0.129. Next, UUGUUAUGAAUGUACAUCG against TMEM181: -5; AAACGAAAAAUGAACACUC against POU3F1: 0.371; UUUCAGAUAAGCACGAAGC against EIF3M: 1.89. As for UUCUCUUCUUUAGUCAGUG against SKA2P1, the seed-corrected z-score was -2.33.

The sequence UUAACUGCUAGUGUAUUGG against TCP1 returned a seed-corrected z-score of -1.18. Next, AGAGUUCAAAUGUAUUGUC against KLHL21: -1.34. In turn, UUUCUUAGGUGUAUUGACC against PRDX1 had a seed-corrected z-score of -1.23. As for UACAGGCUAAAUACACUCC against ANAPC13, the figure is -2.73. For UAACUGAUCAGACCACAAC against TUBA1A, the seed-corrected z-score was 0.266.

UAAGAUAUCUGACCACUAG against ZNF620: the seed-corrected z-score was determined as 0.641. Next, AUUGGAGGCACUGCACUCG against NTM: 0.224; UUCUGCAAAGCGCCACAGG against SLC22A31: -2.24. As for UGAUAGAUGAAUAUCAUCC against KIAA0232, the figure is -0.728. Next, AGUGGAAACAGGAUGGAUG against GAL3ST4: -0.271; UGCAUCUUCUCUUAUGUGC against C16orf90: -1.02; UCGGAUACGGGUGUGAUAC against SNX32: 0.403.

Sequence AGCAUUACAACUAAAAUCC against ZSCAN10 came in with a seed-corrected z-score of -3.27. The sequence AGUGUCUCUACUCAGGUUC against CSF2 yielded a seed-corrected z-score of 1.91.

For the sequence UCUGUUUUCAGGUGCAUCC against AHRR, the seed-corrected z-score is -0.835. ACAGUGGUGAACGUGAUGC against JPX came in with a seed-corrected z-score of -2.26. As to UCUUACAUAGGUAAUUGCC against AGTR1, the seed-corrected z-score worked out at -0.402. As for UUCAGGGCGAGGUAAUCCU against HLA-G, the figure is -0.165. The sequence UAUCCUUCAGGCUAAGAUG against SGOL1 came in with a seed-corrected z-score of -2.83. Next, AUUGUAACGGGUUUUGUUC against CHRNB4: -0.325; AUCGUGCUCGCUUGGAUCC against LOC729083: -0.203; AGAUCUACUACAGCCGUUC against RARS2: 0.391. The sequence AUGGGUCAGAGAGGCAAGG against EXOSC5 displayed a seed-corrected z-score of -2.07.

For AUCUUCAAUACUUGAAUCU against LINC00467, the seed-corrected z-score was -0.368.

ACACCUGUGACUAAGACCC against SDR39U1 displayed a seed-corrected z-score of -0.296. With UGUCCAAUUAGGGACCAGC against SLF2, the seed-corrected z-score is -0.225. Next, UAGGUUAUGAAAUUAAUCA against MAP6D1: -2.45. Next, UCACGUUUAUUCUGAAUCC against NDC1: -1.1. Take UAUGUGCACACGGUCUUGA against NRN1: the seed-corrected z-score is -1.7. For the sequence UGUGGUACCAGGCUGCUUG against PAQR8, the seed-corrected z-score is -2.42.

For the sequence UCAGGUUUAAGAGGUAUGC against TRAM2, the seed-corrected z-score was 0.485.

As for ACCAGUAUAACCCAGAGUC against FCGR1A, the seed-corrected z-score came out at 0.036. Next, UUGUCGUGAAAUGAAACUC against TTLL11: -0.262; UGGUUGUUUAAGUCGACUG against USP33: -2.43; UCUCAGGAUAGGAACCACC against SPRR2G: -0.114. The sequence UCAGGUGCUCCAAGUACUG against TMEM201 displayed a seed-corrected z-score of -2.21.

Regarding UCUGUGGAUACUGAUAUUC against NRG1, the seed-corrected z-score is 1.7.

The sequence UUACUUGUACCCGCUGUUC against RLTPR showed a seed-corrected z-score of -0.488. Next, UUGCUUAUUCUCUCUCACG against CAAP1: -3.02. Turning to AAGGAUAUGAAGGUAAUUC against ZNF518A, the seed-corrected z-score is -0.0667. UCCCAAGUCGCUCAAGUUC against LOC389834 displayed a seed-corrected z-score of 0.29.

Take ACAGUUCUCGCAGUACUGG against GPANK1: the seed-corrected z-score came out at -0.197.

Regarding AGCUUGUACAGUGUUAUCC against PTPN4, the seed-corrected z-score was -2.22.

In the case of AUUCAUAUAGUUUUUCUCC against ZNF585B, the seed-corrected z-score is 0.297. Next, UAGUUGUCACCAUCCGUGC against DSE: -2.48; UGAAUGCUGAGAACUGUGC against PAPPA2: -0.138. The sequence UUCCAGACCAUGAGAUGCC against PIGO displayed a seed-corrected z-score of -0.121. Next, UCUGGAACUAUUUACUCGG against NEMP1: -14.8. As for UUGAGGAUACAGCACAGCC against SERPINI1, the figure is -0.491; as for UCAAUUGAUUCCUCAAUUC against MCM6, 0.575.

As to UCUACAAGUAAUGAAGGCC against ZFP62, the seed-corrected z-score was 0.853.
